# Laboratory results as given in PubChem BioAssay.
# Results filed as inconclusive are left out. The source made the active and inactive calls.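 How the source made its calls, unless noted: active means GFP response above 150% of the DMSO level; inconclusive means fewer than 70 events counted for a yeast strain; inactive means the rest.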
# Tests used:
# [1] = RPL19A-GFP modulators, yeast TOR pathway, confirmation, cell-based, S. cerevisiae, flow cytometry, cherry picks, mother/daughter gates (AID 2270;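 active means GFP response below 50% of the DMSO control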); details: S. cerevisiae RPL19A-GFP strain, 3 h, at 10 µM, stronger effect = lower value, 100 = same GFP as DMSO wells
# [2] = LAP4-GFP expression modulators in yeast, confirmation, cell-based, cherry picks, flow cytometry, mother/daughter gates (AID 2271;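 active means GFP response above 150% of the DMSO control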;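 further: ratio of sample to DMSO plate mean so 100% equals DMSO level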); details: S. cerevisiae LAP4-GFP strain, 3 h, at 10 µM, stronger effect = higher value
# [3] = modulators of CIT2-GFP expression in yeast, confirmation, S. cerevisiae, GFP fusion, cherry picks, mother/daughter gates (AID 2274); details: S. cerevisiae CIT2-GFP strain, flow cytometry, 3 h, at 10 µM, stronger effect = higher value
# [4] = yeast TOR pathway RPL19A-GFP modulators, primary screen, cell-based, S. cerevisiae, multiplex flow cytometry (AID 1862; in the data active means percent of DMSO control GFP below about 86%;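 further: lower values mimic rapamycin by blocking the RPL19A rise seen in DMSO cells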); details: S. cerevisiae RPL19A-GFP strain, flow cytometry fluorescence, 3 h; at 10 µM; stronger effect = lower value
# [5] = modulators of MEP2-GFP levels in yeast, primary screen, S. cerevisiae, multiplex flow cytometry (AID 1867;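 active means GFP response, as percent of the DMSO control, above the screen-wide mean plus 3 SD, about 139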;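 further: median GFP channel fluorescence of barcode-gated MEP2-GFP cells measured by flow cytometry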); details: S. cerevisiae MEP2-GFP strain, 3 h, at 10 µM, stronger effect = higher value
# [6] = modulators of CIT2-GFP expression in yeast, primary screen, S. cerevisiae, GFP fusion, multiplex flow cytometry (AID 1870;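 active means percent response above a set limit, the screen-wide mean plus 3 SD, cut at about 130% in these data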;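 further: barcoded CIT2-GFP strain pooled with four other GFP strains with rapamycin as positive control; median GFP fluorescence per well over plate mean of DMSO wells so 100% = DMSO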); details: 3 h, at 10 µM, stronger effect = higher value
# [7] = modulators of LAP4-GFP expression in yeast, primary screen, S. cerevisiae, multiplex flow cytometry (AID 1873;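 active means GFP signal, as percent of the solvent control, above the screen mean plus 3 SD, about 149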); details: 3 h, at 10 µM, stronger effect = higher value
# [8] = inhibitors of CD8+ T cell-vesicle binding, pilot screen, LFA-1/ICAM-1 modulator project, MLPCN validation set, flow cytometry (AID 2523); details: 2C mouse CD8+ T cells, at 7 µM, stronger effect = lower value; double positive events: measured here: CD8+/vesicle+ event percentage
# [9] = target: Integrin beta-1 (Homo sapiens) + Integrin alpha-4 (Homo sapiens) (UniProt P13612+P05556); test: inhibition of HUTS-21 binding to VLA-4, pilot screen, VLA-4 allosteric modulator project, U937 cells, HUTS-21 mAb, flow cytometry, validation set (AID 2674;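 active means inhibition above 50%, about 3 SD of the validation set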;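 further: antibody binding induced by the VLA-4 ligand LDV present at three times its Kd; 0% = LDV ligand with antibody and no compound and 100% = antibody without LDV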); details: HUTS-21 LIBS mAb binding, at 6.7 µM, stronger effect = higher value
# [10] = superoxide lowering in aged yeast cells, pilot screen, validation compound set (AID 2706;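 active means superoxide response below 65% of plate, a cut near 3 SD across the whole screen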;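 further: yeast exposed to compound for one week at 30 degrees C before staining; 100% = mean of all compound wells on the same plate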); details: S. cerevisiae aging, superoxide DHE fluorescence; at 10 µM; stronger effect = lower value
# [11] = target: Beta-adrenergic receptor kinase 1 (Homo sapiens) (UniProt P25098); test: GRK2 binders displacing RNA aptamer, biochemical, validation, human GRK2, bead flow cytometry (AID 488806;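 active means aptamer binding inhibition above 30%, about 3 SD of noise from non-fluorescent compounds; inactive means inhibition at or below 30%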); details: bead-bound GRK2, FAM-aptamer displacement, at 10 µM, stronger effect = higher value
# [12] = target: AP-2 complex subunit beta (Homo sapiens) (UniProt P63010); test: inhibitors of arrestin peptide binding to AP2, pilot screen, biochemical, validation set, GST-AP2 beads, flow cytometry (AID 504541;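 active means inhibition above 54%, about 3 SD of non-fluorescent compounds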;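 further: AP2 carries R879A mutation and is captured from E. coli lysate; bead-bound FITC arrestin peptide fluorescence measuring arrestin peptide binding to AP2; 0% = DMSO wells and 100% = excess unlabeled arrestin peptide control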); details: FITC arrestin peptide, at 10 µM, stronger effect = higher value
# [13] = yeast V-ATPase proton transport modulators, S. cerevisiae, pHLuorin, HTS validation (AID 504600; in the data active means response above about 15%;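 further: plate controls were DMSO for no effect and reference compound for full effect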); details: S. cerevisiae pHLuorin cytosolic pH, at 10 µM, stronger effect = higher value
# [14] = tested on: anti-desmoglein-3 scFv antibody binding to human DSG3; test: inhibitors of anti-DSG3 scFv binding to DSG3, pilot screen, biochemical, validation compound set, bead-based, flow cytometry (AID 588368;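 active means binding below the plate cutoff, the plate median minus 3 SD, with a reading above zero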;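 further: signal is the median channel fluorescence of bead-bound GFP antibody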); details: Protein G beads, DSG3-Fc, scFv-GFP binding, at 10 µM, stronger effect = lower value
# [15] = tested on: Botulinum neurotoxin type F light chain protease (Clostridium botulinum); test: Botulinum neurotoxin type F light chain protease inhibition, multiplex microsphere flow cytometry, validation set (AID 588459; call rule not given here); details: multiplex microsphere protease substrate cleavage assay, at 10 µM, stronger effect = higher value
# [16] = target: Botulinum neurotoxin type A (Clostridium botulinum) (UniProt P0DPI0); test: BoNT/A light chain protease inhibitors, biochemical, multiplex microsphere flow cytometry, validation set (AID 588460; call rule not given here); details: at 10 µM, stronger effect = higher value
# [17] = target: Lethal factor (Bacillus anthracis) (UniProt P15917); test: Lethal factor protease inhibitors, Bacillus anthracis, multiplex microsphere cleavage assay, validation set (AID 588461; call rule not given here); details: flow cytometry, at 10 µM, stronger effect = higher value
# [18] = inhibitors of fungal efflux pumps CDR1, CDR2, MDR1, pilot screen, validation compound set, multiplex, phenotypic (AID 588506;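 active means efflux inhibition above 0.42, the validation set average plus 4 SD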;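 further: Nile Red retained in cells so higher fluorescence means more efflux inhibition; 0 = negative control wells and 1 = enniatin B 25 µM full block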); details: S. cerevisiae pump-expressing triplex, Nile Red efflux flow cytometry; at 10 µM; stronger effect = higher value
# [19] = target: ATP-binding cassette sub-family B member 6 (Homo sapiens) (UniProt Q9NP58); test: ABCB6 transporter inhibitors, pilot screen, K562-ABCB6 cells, flow cytometry, validation set (AID 588550;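 active means inhibition above the screen-wide mean plus 3 SD, about 51%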;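 further: 0% = DMSO wells and 100% = benzethonium chloride 70 µM positive control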); details: K562-ABCB6 porphyrin accumulation, 1 h, at 10 µM, stronger effect = higher value
# [20] = promoters of myeloid differentiation in arrested cells, primary screen, cell-based, GFP/MAC1 double positive, flow cytometry, validation set (AID 588685;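 active means differentiation response of at least 50%, scaled between solvent and reference control, from cells with both markers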;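 further: compound exposure lasts four days before antibody staining and flow analysis; 0% = DMSO wells and 100% = 5 µM fulvestrant positive control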); details: ER-HoxA9 marrow cells, stronger effect = higher value
# [21] = measured here: daughter cell gate
# [22] = measured here: mother cell gate
# [23] = measured here: daughter cell gate response
# [24] = measured here: mother cell gate response
smiles,measurement,setting,value
C#CCOc1cc(C2C3=C(COC3=O)Nc3cc4c(cc32)OCO4)ccc1OC (centres undefined),GFP response vs DMSO,[1],102% (inactive)
same,GFP response vs DMSO,[1]; [21],100%
same,GFP response vs DMSO,[1]; [22],103%
same,GFP response relative to DMSO,[2],113% (inactive)
same,GFP response relative to DMSO,[2]; [23],106%
same,GFP response relative to DMSO,[2]; [24],114%
same,"GFP response, % of DMSO",[3],107% (inactive)
same,"GFP response, % of DMSO",[3]; [21],103%
same,"GFP response, % of DMSO",[3]; [22],107%
CCN1C(=O)NC(=O)/C(=C\c2cn(CC(=O)N3CCCC3)c3ccccc23)C1=O,GFP response vs DMSO,[1],97.3% (inactive)
same,GFP response vs DMSO,[1]; [21],97.3%
same,GFP response vs DMSO,[1]; [22],96.9%
same,GFP response relative to DMSO,[2],102% (inactive)
same,GFP response relative to DMSO,[2]; [23],102%
same,GFP response relative to DMSO,[2]; [24],102%
same,"GFP response, % of DMSO",[3],100% (inactive)
same,"GFP response, % of DMSO",[3]; [21],101%
same,"GFP response, % of DMSO",[3]; [22],100%
COc1ccc(N2C(=O)/C(=C/c3ccco3)C(=O)NC2=S)cc1,GFP response vs DMSO,[1],97.4% (inactive)
same,GFP response vs DMSO,[1]; [21],102%
same,GFP response vs DMSO,[1]; [22],91.4%
same,GFP response relative to DMSO,[2],91.4% (inactive)
same,GFP response relative to DMSO,[2]; [23],94.1%
same,GFP response relative to DMSO,[2]; [24],94.2%
same,"GFP response, % of DMSO",[3],91.3% (inactive)
same,"GFP response, % of DMSO",[3]; [21],103%
same,"GFP response, % of DMSO",[3]; [22],83.7%
CN1C(=O)NC(=O)/C(=C\C=C\c2ccccc2[N+](=O)[O-])C1=O,GFP response vs DMSO,[1],102% (inactive)
same,GFP response vs DMSO,[1]; [21],90.4%
same,GFP response vs DMSO,[1]; [22],93.5%
same,GFP response relative to DMSO,[2],107% (inactive)
same,GFP response relative to DMSO,[2]; [23],103%
same,GFP response relative to DMSO,[2]; [24],112%
same,"GFP response, % of DMSO",[3],84.7% (inactive)
same,"GFP response, % of DMSO",[3]; [21],96.8%
same,"GFP response, % of DMSO",[3]; [22],70.8%
Cc1cccn2c(NCC3CCCO3)c(C(C)C)nc12 (centres undefined),GFP response vs DMSO,[1],99.1% (inactive)
same,GFP response vs DMSO,[1]; [21],100%
same,GFP response vs DMSO,[1]; [22],100%
same,GFP response relative to DMSO,[2],97.7% (inactive)
same,GFP response relative to DMSO,[2]; [23],96.5%
same,GFP response relative to DMSO,[2]; [24],96.5%
same,"GFP response, % of DMSO",[3],106% (inactive)
same,"GFP response, % of DMSO",[3]; [21],106%
same,"GFP response, % of DMSO",[3]; [22],105%
CCOC(=O)C(C)Oc1cc(C)cc2oc(=O)c3c(c12)CCCC3 (centres undefined),percent of DMSO control GFP,[4],95.2% (inactive)
same,GFP response vs DMSO,[5],116% (inactive)
same,percent response of DMSO control,[6],104% (inactive)
same,GFP response vs DMSO,[7],74.8% (inactive)
same,double positive events,[8],81.8%
same,inhibition,[9],0.64% (inactive)
same,superoxide response (% of plate),[10],103% (inactive)
same,aptamer binding inhibition,[11],5% (inactive)
same,inhibition,[12],-3.6% (inactive)
same,response,[13],-8.97% (inactive)
same,binding (% of control),[14],97.6% (inactive)
same,inhibition,[15],-0.4% (inactive)
same,inhibition,[16],-1.5% (inactive)
same,inhibition,[17],0.6% (inactive)
same,efflux inhibition (fraction of control),[18],-0.46 (inactive)
same,inhibition,[19],12% (inactive)
same,differentiation response,[20],-9.01% (inactive)
CCCCn1c(=O)c(C(=O)Nc2ccsc2C(=O)OC)c(O)c2ccccc21,GFP response vs DMSO,[1],101% (inactive)
same,GFP response vs DMSO,[1]; [21],94.9%
same,GFP response vs DMSO,[1]; [22],100%
same,GFP response relative to DMSO,[2],94.4% (inactive)
same,GFP response relative to DMSO,[2]; [23],95.9%
same,GFP response relative to DMSO,[2]; [24],94.1%
same,"GFP response, % of DMSO",[3],95.9% (inactive)
same,"GFP response, % of DMSO",[3]; [21],93.8%
same,"GFP response, % of DMSO",[3]; [22],95.6%
CCN(CC)c1ccc(C=C2C(=O)NC(=S)NC2=O)cc1,GFP response vs DMSO,[1],94.7% (inactive)
same,GFP response vs DMSO,[1]; [21],90.2%
same,GFP response vs DMSO,[1]; [22],90%
same,GFP response relative to DMSO,[2],128% (inactive)
same,GFP response relative to DMSO,[2]; [23],116%
same,GFP response relative to DMSO,[2]; [24],131%
same,"GFP response, % of DMSO",[3],94.4% (inactive)
same,"GFP response, % of DMSO",[3]; [21],95.8%
same,"GFP response, % of DMSO",[3]; [22],84.8%
O=c1oc2ccccc2c(O)c1[C@H]1c2ccc(O)cc2Oc2c1c(=O)oc1ccccc21,GFP response vs DMSO,[1],108% (inactive)
same,GFP response vs DMSO,[1]; [21],96.1%
same,GFP response vs DMSO,[1]; [22],98.9%
same,GFP response relative to DMSO,[2],190% (active)
same,GFP response relative to DMSO,[2]; [23],167%
same,GFP response relative to DMSO,[2]; [24],192%
same,"GFP response, % of DMSO",[3],76.9% (inactive)
same,"GFP response, % of DMSO",[3]; [21],78.5%
same,"GFP response, % of DMSO",[3]; [22],71.9%
